This passage reports binding signal results from publication PMC10668032, “Altered binding affinity of SIX1-Q177R correlates with enhanced WNT5A and WNT pathway effector expression in Wilms tumor”.

The full ranking holds about 33,000 sequences; the median of “e-score” is about -0.053, and the highest 2% start at about 0.38. This excerpt belongs to a sample that is enriched for the highest values.

The test has as its target T1, SIX1 homeodomain (reference allele) (human, UniProt Q15475 108-198).
T1 sequence: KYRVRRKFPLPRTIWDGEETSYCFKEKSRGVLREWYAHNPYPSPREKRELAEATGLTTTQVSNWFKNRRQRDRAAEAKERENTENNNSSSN
Briefly: universal protein binding microarray; Universal all-10-mer PBM (8x60K, AMADID 030236), 300 nM GST-tagged protein, Alexa Fluor 488 anti-GST; buffer, salt, pH and temperature not stated (as in Berger); high values mean tight binding. The following applies: protein: ivt; tags: N-terminal GST; dsDNA, one strand shown. The method in brief:
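Homeodomains fused to GST were made by in vitro transcription/translation and measured by anti-GST western blot with a recombinant GST standard curve. At 300 nM final concentration, they were applied in duplicate to universal 'all 10-mer' protein binding microarrays (8×60K format).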
Turning to ATGATCTC, the binding signal amounted to 0.327 ± 0.0416 E-score.
In the case of ACACCCGC, the binding signal was 0.27 ± 0.0197 E-score.
To ATCGGACA belongs 0.237 ± 0.0182 E-score; to ATCTCACC, 0.335 ± 0.0374 E-score; to TCATGGGA, 0.153 ± 0.0225 E-score.
Regarding GTGATCTA, the binding signal came out at 0.2979 ± 0.000552 E-score.
Take AATATTAA: the binding signal came out at 0.187 ± 0.0103 E-score.
To ACGATACC belongs 0.4766 ± 0.000912 E-score; to GTATCCGA, 0.426 ± 0.0105 E-score.
To CATTAATA belongs 0.154 ± 0.0188 E-score; to CCGTATTA, 0.322 ± 0.00404 E-score.
Next, CTCGTGTA: 0.158 ± 0.00844 E-score.
As for TATCCTCA, the binding signal is 0.37 ± 0.037 E-score.
For ATGATCGG, the binding signal came out at 0.294 ± 0.0125 E-score.
Regarding CCATCCCC, the binding signal stood at 0.203 ± 0.0814 E-score.
To AGATCTGC belongs 0.204 ± 0.0418 E-score; to CCGATCGC, 0.212 ± 0.0392 E-score; to AAGTATCA, 0.461 ± 0.0304 E-score.
To GAATACTC belongs 0.155 ± 0.0382 E-score; to GATCCCGC, 0.375 ± 0.0422 E-score; to CGATACCC, 0.4916 ± 0.00317 E-score.
On to CAGATACG, for which the binding signal amounted to 0.334 ± 0.0281 E-score.
Next, GATCGGGC: 0.296 ± 0.015 E-score; TCATCCGA: 0.255 ± 0.0149 E-score; CGTTGATA: 0.334 ± 0.0658 E-score.
Take ACACCTAG: the binding signal is 0.231 ± 0.0166 E-score.
Regarding ACGCATCT, the binding signal worked out at 0.169 ± 0.0233 E-score.
Next, ATCAAGCA: 0.174 ± 0.047 E-score; ACGGATAG: 0.344 ± 0.0201 E-score; AAGTATAC: 0.338 ± 0.0623 E-score.
To ATATGGCG belongs 0.223 ± 0.0647 E-score.
Next, GATCCTGA: 0.301 ± 0.0202 E-score; ATCATATA: 0.271 ± 0.0327 E-score; ATAAGGTA: 0.247 ± 0.0353 E-score.
In the case of AAGGATAG, the binding signal amounted to 0.195 ± 0.0349 E-score.
With ATCTGATC, the binding signal is 0.419 ± 0.0129 E-score.
Next, AGTGATAG: 0.32 ± 0.0815 E-score; GTTGGATA: 0.295 ± 0.00342 E-score; ATCGGATG: 0.252 ± 0.00376 E-score.
Next, CATACCTA: 0.174 ± 0.0329 E-score; CAATATAC: 0.197 ± 0.0146 E-score.
Consider ATTATCAG, for which the binding signal is 0.168 ± 0.0386 E-score.
For the sequence ATCGAAGG, the binding signal is 0.179 ± 0.0692 E-score.
With ATCACCAG, the binding signal was 0.166 ± 0.0324 E-score.
Regarding TAGTGTCA, the binding signal came to 0.245 ± 0.0279 E-score.
Next, TATCAGGA: 0.397 ± 0.00041 E-score; GATACAGA: 0.268 ± 0.0783 E-score; ATGCATCA: 0.198 ± 0.0685 E-score.
Next, AGTATCGA: 0.418 ± 0.0178 E-score; TAACACGA: 0.19 ± 0.0238 E-score; ATAGCCAT: 0.218 ± 0.0172 E-score.
Regarding AGGTGGAT, the binding signal turned out to be 0.305 ± 0.034 E-score.
Next, ATCGGACC: 0.229 ± 0.0739 E-score.
Consider TATCCCAA, for which the binding signal is 0.329 ± 0.0116 E-score.
In the case of ATCACTCA, the binding signal worked out at 0.335 ± 0.0213 E-score.
To ATACGGAG belongs 0.193 ± 0.0505 E-score; to AAGGTATA, 0.272 ± 0.131 E-score; to CACTATCG, 0.211 ± 0.013 E-score.
Next, AGATGTAT: 0.338 ± 0.00993 E-score.
Turning to AGCCTATC, the binding signal came to 0.192 ± 0.0162 E-score.
Next, ATACCATA: 0.3938 ± 0.0037 E-score; ACCATAGA: 0.197 ± 0.0646 E-score.
Consider GTATGCGA, for which the binding signal was 0.225 ± 0.0379 E-score.
To CTATCCCC belongs 0.321 ± 0.0256 E-score; to AGATGGAT, 0.328 ± 0.00364 E-score; to GTATACGA, 0.308 ± 0.0266 E-score.
Next, AGGGATAA: 0.292 ± 0.0171 E-score; AGTGATAT: 0.451 ± 0.0283 E-score.
With ATATGGCA, the binding signal came out at 0.204 ± 0.0271 E-score.
Next, GATACATC: 0.4297 ± 0.000849 E-score; GATCAAGA: 0.191 ± 0.0318 E-score; GTCCGATA: 0.331 ± 0.0437 E-score.
Next, TATACGCA: 0.304 ± 0.0184 E-score.
ATCCTGCC: the binding signal was found to be 0.175 ± 0.00513 E-score.
To CTATCATC belongs 0.34 ± 0.0172 E-score; to ACTATACC, 0.294 ± 0.0358 E-score; to ACTAATAC, 0.225 ± 0.029 E-score.
To GATACCAA belongs 0.4303 ± 0.00174 E-score.
Next, ACACCTTA: 0.238 ± 0.0937 E-score.
In the case of AACGGGAT, the binding signal came to 0.243 ± 0.0163 E-score.
To CTGCGATA belongs 0.342 ± 0.0342 E-score; to ATCATATG, 0.281 ± 0.0284 E-score.
To GATATACA belongs 0.384 ± 0.0104 E-score.
For GATCCGGA, the binding signal came out at 0.405 ± 0.0443 E-score.
As to TCGCGACA, the binding signal worked out at 0.193 ± 0.0437 E-score.
To ACCTATCT belongs 0.195 ± 0.01 E-score; to ACTATCAG, 0.217 ± 0.0215 E-score.
ATGATCCC: the binding signal came to 0.448 ± 0.0106 E-score.
As to CGTATCGC, the binding signal was determined as 0.453 ± 0.00646 E-score.
With CTGATAGC, the binding signal amounted to 0.319 ± 0.0368 E-score.
To AGGTATGG belongs 0.177 ± 0.0177 E-score; to CAATACGG, 0.178 ± 0.00369 E-score; to CTGATCAC, 0.204 ± 0.0353 E-score.
Consider CGCATACC, for which the binding signal came out at 0.266 ± 0.0145 E-score.
To AAAATGAT belongs 0.187 ± 0.101 E-score; to ATACGGGC, 0.278 ± 0.0276 E-score; to GTCTGGTA, 0.151 ± 0.048 E-score.
To ACTGTATA belongs 0.239 ± 0.0136 E-score; to GAGACACC, 0.306 ± 0.032 E-score; to CCGTATGA, 0.217 ± 0.0235 E-score.
Next, GACACCCA: 0.396 ± 0.0322 E-score; ATCTCCTA: 0.159 ± 0.082 E-score.
For GGGTGTAA, the binding signal was 0.334 ± 0.00878 E-score.
Next, AGGATCCA: 0.346 ± 0.0238 E-score.
To AGATCCTC belongs 0.329 ± 0.0109 E-score; to AGATCCAA, 0.204 ± 0.00278 E-score.
As for GATACCGC, the binding signal was 0.461 ± 0.0131 E-score.
To TGATACCA belongs 0.4811 ± 0.00363 E-score; to GAAATACC, 0.1851 ± 0.00123 E-score; to CTCTCCCC, 0.164 ± 0.0775 E-score.
Next, CGGGATAA: 0.17 ± 0.0308 E-score; ATACTTGG: 0.199 ± 0.00946 E-score.
To ATACCTAA belongs 0.273 ± 0.0487 E-score; to AAGGGTGA, 0.21 ± 0.0127 E-score; to ATCACACG, 0.256 ± 0.0276 E-score.
In the case of CCGCGATA, the binding signal was found to be 0.4109 ± 0.00278 E-score.
To AGTATATC belongs 0.383 ± 0.0642 E-score; to ACGATCCG, 0.425 ± 0.0168 E-score; to CATATCGG, 0.401 ± 0.0215 E-score.
Next, AACGACAC: 0.276 ± 0.0085 E-score; GAGAGATA: 0.323 ± 0.0528 E-score; AGCCGTAT: 0.292 ± 0.018 E-score.
Next, CCCGATCA: 0.347 ± 0.0408 E-score; ATCCAAGA: 0.155 ± 0.0124 E-score.
On to CCTATCAA, for which the binding signal is 0.288 ± 0.0228 E-score.
Consider CGGGGATA, for which the binding signal turned out to be 0.413 ± 0.0228 E-score.
As for ATCCCAGC, the binding signal was determined as 0.221 ± 0.0257 E-score.
As to GGGATAAC, the binding signal came out at 0.303 ± 0.0153 E-score.
To GATAAAAC belongs 0.164 ± 0.00658 E-score; to CTACTGTA, 0.165 ± 0.0781 E-score.
To CGTATACC belongs 0.367 ± 0.014 E-score.
With GATCGCCC, the binding signal came to 0.379 ± 0.00824 E-score.
To GAGGATCA belongs 0.369 ± 0.0176 E-score; to AGGTATAC, 0.4 ± 0.0358 E-score; to ACATATAT, 0.252 ± 0.0998 E-score.
Next, ATACCGGG: 0.399 ± 0.016 E-score; AATACTTG: 0.151 ± 0.0521 E-score; CGGTGAGA: 0.253 ± 0.0378 E-score.
To AGACCGAT belongs 0.179 ± 0.0125 E-score.
Regarding ATCATCAA, the binding signal is 0.199 ± 0.0117 E-score.
To ATAAATAT belongs 0.168 ± 0.1 E-score.
Next, GGGGTATA: 0.441 ± 0.0155 E-score.
Next, CGATCTAG: 0.1577 ± 0.00153 E-score; ATCCAAGC: 0.169 ± 0.0665 E-score.
In the case of GATAACTA, the binding signal came to 0.154 ± 0.00881 E-score.
On to AGAACATA, for which the binding signal was 0.152 ± 0.0261 E-score.
To CGAGGGGA belongs 0.164 ± 0.0583 E-score.
To CTATCCGA belongs 0.33 ± 0.00993 E-score; to AAGTATCT, 0.266 ± 0.102 E-score; to GCTATCCC, 0.281 ± 0.0159 E-score.
Take ATATGCCG: the binding signal was determined as 0.211 ± 0.0327 E-score.
Turning to GAATATCC, the binding signal was found to be 0.276 ± 0.0527 E-score.
To ATACCAAT belongs 0.3482 ± 0.0028 E-score; to ATCCATGA, 0.273 ± 0.0349 E-score.
Consider CATAATAC, for which the binding signal came to 0.34 ± 0.0222 E-score.
To GATACTAC belongs 0.432 ± 0.0131 E-score; to CTCTATCC, 0.216 ± 0.0113 E-score; to CGATATCG, 0.439 ± 0.0105 E-score.
Next, AGCTGGAT: 0.248 ± 0.0399 E-score; ACACGGGT: 0.23 ± 0.0432 E-score.
Next, GGTATCGA: 0.463 ± 0.00936 E-score.
Take ACTATCCG: the binding signal amounted to 0.35 ± 0.00425 E-score.
To CGGTAATA belongs 0.23 ± 0.0198 E-score.
To AGTGATCA belongs 0.313 ± 0.0131 E-score; to ATATCAAG, 0.423 ± 0.0464 E-score.
To ACGATCTC belongs 0.189 ± 0.0362 E-score; to CTTGATCC, 0.361 ± 0.00995 E-score.
As to TCCATACA, the binding signal is 0.166 ± 0.0645 E-score.
Turning to ATAACACC, the binding signal was 0.301 ± 0.039 E-score.
To TCTCCAGA belongs 0.165 ± 0.00783 E-score; to GGTATCAC, 0.497 E-score; to TACCGCGA, 0.25 ± 0.0197 E-score.
To GATACGCC belongs 0.4525 ± 0.00258 E-score; to ATACTAGC, 0.245 ± 0.0797 E-score.
